uPA generation: inhibitors of cell surface uPA generation | Potency, µM (titrated, usually from 38.3 µM), without a hit: at the top dose activity change, negative = inhibition, most hits filed as inhibitors | cell surface uPA generation assay, qHTS | actives 0.31% (n = 330,000); active means well fitted inhibition curve with a large enough effect; inconclusive means small, poorly fitted or top-dose-only effect; inactive means no such curve, though single readings can be large or run the other way; tested in mouse RAW 264.7 cells; further: on the % scale 0 is the no-effect control and ±100 the full control effect; nearly all actives have a fitted effect of over 55% in size
Mito fusion act: inhibitors of mitochondrial division or activators of mitochondrial fusion | S. cerevisiae fusion-defective mutant growth rescue, CellTiterGlo 48 h | Potency, µM (highest dose often 46.1 µM), without a hit: at the highest dose growth rescue (activation), actives largely listed as activators | actives 0.23% (n = 320,000) | AID 485298; further: % of control where 0% means no effect; nearly all actives have a fitted effect of over 45% in size
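S. cerevisiae fusion-defective temperature-sensitive mutants (e.g. fzo1-1, mgm1-5) grown 48 h at 37C in YPEG (ethanol/glycerol non-fermentable) medium with 23 nl compound per well; growth rescue read as CellTiterGlo luminescence.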
Integrin act MD: integrin-mediated muscular dystrophy alleviation activation | alpha7betagal myoblasts, beta-gal FDG fluorescence, 48 h | actives 0.064% (n = 350,000) | Potency, µM (series often up to 38.3 µM), for the others: at the highest dose activation, hits mostly activators;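 further: 100% = response of the positive control SU9516; nearly all actives have a fitted effect of over 60% in size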
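alpha7betagal+/- myoblasts (passage 13, 250/well) treated 48 h at 37C with compounds at 1:260 dilution of DMSO stock. Lysed, then beta-galactosidase activity read as FDG fluorescence (ex 480/em 540) after 30 min, with pre-read for autofluorescence.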
BCR signal inh: inhibitors of chronic active B-cell receptor signaling; ABC-DLBCL IkBa-CBG/CBR reporter, luminescence ratio, 4 h; Potency, µM (titrated, usually from 46.1 µM), for the others: at the top dose activity change, negative = inhibition, hits mostly inhibitors; actives 0.05% (n = 340,000); AID 493014; active means well fitted inhibition curve with a large enough effect in the signal ratio, with a control signal flat, not every such curve was filed as active; inconclusive means small, poorly fitted or top-dose-only effect, or effect the other way, or a change in a side signal; the % refers to the signal ratio;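 further: plate controls were basal doxycycline-induced cells for no effect and cells given 10 µM MG132 for full effect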
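Compounds up to 46 uM were incubated four hours with TMD8 cells whose green CBG68 luciferase is fused to IkappaBalpha; red CBR luminescence normalised the signal, and concentration-effect curves were fitted to fusion, red and ratio data.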
RORgamma inh: inhibitors of mouse ROR gamma transcriptional activity; P51450; Drosophila S2 Gal4-RORgamma UAS-luciferase reporter, 20 h; Potency, µM (top dose mostly 53.6 µM), without a hit: at the top dose activity change, negative = inhibition, usual class: inhibitors; actives 5.4% (n = 310,000); AID 2551; further: on the % scale 0 is the no-effect control and ±100 the full control effect; nearly all actives have a fitted effect of over 60% in size
Target sequence (P51450 whole entry, looked up, the tested form may be a part): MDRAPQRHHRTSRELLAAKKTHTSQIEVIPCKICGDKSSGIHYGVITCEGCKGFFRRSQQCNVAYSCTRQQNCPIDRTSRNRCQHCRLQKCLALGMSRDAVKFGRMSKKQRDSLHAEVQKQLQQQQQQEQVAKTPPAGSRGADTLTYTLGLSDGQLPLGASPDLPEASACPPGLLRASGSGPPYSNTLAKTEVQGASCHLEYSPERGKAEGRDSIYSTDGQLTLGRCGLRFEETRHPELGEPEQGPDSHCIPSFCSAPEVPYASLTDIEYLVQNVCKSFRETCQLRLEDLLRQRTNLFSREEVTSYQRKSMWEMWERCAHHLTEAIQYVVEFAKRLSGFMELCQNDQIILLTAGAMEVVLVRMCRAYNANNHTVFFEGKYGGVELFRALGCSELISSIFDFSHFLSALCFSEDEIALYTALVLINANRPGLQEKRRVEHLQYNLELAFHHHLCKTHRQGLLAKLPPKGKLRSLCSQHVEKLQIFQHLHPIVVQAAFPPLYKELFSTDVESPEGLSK
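Read-out: Photinus luciferase luminescence; inhibitors lower reporter signal. Insect Schneider cells with Gal4-ROR gamma fusion under metallothionein promoter, UAS reporter; 700 uM final copper sulfate induction, 20 hr, ambient temperature.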
VP16 counter: Gal4-VP16 reporter inhibition counter-screen. Drosophila S2 Gal4-VP16 UAS-luciferase, luminescence, 20 h. Potency, µM (top dose mostly 53.6 µM), for the others: at the top dose activity, negative = inhibition, usual class: inhibitors. actives 3.5% (n = 310,000). AID 2546;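 further: Gal4-VP16 expression switched on by copper sulfate through the metallothionein promoter; on the % scale 0 is the no-effect control and ±100 the full control effect; nearly all actives have a fitted effect of over 50% in size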
Numbers without * were called inactive; ? = inconclusive; / = not tested or not shown. Only some compounds are listed: those with a hit (about 5.5% of all), similar ones and a draw of the others. Unless noted, the call rests on the fitted dose curve; in most records, active means well fitted curve in the direction sought with a large enough effect; inconclusive means small, poorly fitted or top-dose-only effect, or another doubt; inactive means no such curve, though single readings can be large; an effect the other way counts as inactive or inconclusive. Potency means the concentration at half of the fitted maximal effect.

SMILES	uPA generation	Mito fusion act	Integrin act MD	BCR signal inh	RORgamma inh	VP16 counter
Cn1cccc1C(=O)N1CCC2(CC1)CN(Cc1cc(C(F)(F)F)cc(C(F)(F)F)c1)C2	/	/	/	/	4%	-4%
O=c1cc(CSc2nnc(-c3cccs3)n2Cc2ccccc2)nc2sc3ccccc3n12	-3%	22%	-50%	-8%	?	14µM*
Cn1nnnc1Sc1ncnc2scc(-c3ccc(F)cc3)c12	-10%	0.79µM*	-38%	?	10µM*	24%
O=C(NCc1ccc(Cl)cc1)C(=O)NCC(c1ccco1)S(=O)(=O)c1cccs1 (stereo unspecified)	/	/	/	-10%	/	/
CCOc1ccc(C(=O)NNC(=O)CN2C(=O)NC3(CCCC3)C2=O)cc1	1%	-1%	-5%	2%	/	/
COc1cccc(-c2nnn(CC(=O)N3CCC(C)CC3)n2)c1	2%	-3%	12%	-2%	34%	27%
O=C(CN1C(=O)NC2(CCCC2)C1=O)OCc1cc(=O)n2cc(Br)ccc2n1	6%	-5%	-6%	?	3.2µM*	-93%
Cc1ccc(NC(=S)NNC(=O)c2ccc(N3CCOCC3)c([N+](=O)[O-])c2)cc1Cl	2%	13%	4%	-8%	16µM*	13µM*
CCCC(=O)N1CCN(c2ccc(NC(=O)c3ccc([N+](=O)[O-])o3)cc2Cl)CC1	-12%	-6%	0%	?	20µM*	?
Cc1nc(NC(=O)CCl)sc1C(=O)N(C)C	10µM*	-5%	-33%	?	?	?
CC(=O)Nc1cc[n+](C(C)C(=O)c2ccc(Br)cc2)cc1 (stereo unspecified)	-1%	-2%	-27%	-1%	-7%	-2%
CC(C)(C)c1ccc(OCCC(=O)NC2=NCCS2)cc1	-1%	8%	-9%	-5%	3.5µM*	8.9µM*
COC(=O)c1ccc(COc2ccccc2/C=N/NC(=O)c2cccnc2)cc1	-10%	0%	-15%	-17%	-7%	1%
O=C(COC(=O)Cn1cnc2ccccc2c1=O)Nc1ccccc1OC(F)F	1%	/	-7%	?	/	/
Cc1ccc(/C=N/n2c(C3CCCCC3)n[nH]c2=S)o1	0%	-5%	24%	?	11µM*	?
O=C(CCN1CCCCC1)c1ccc2c(c1)OCO2	-5%	2%	-59%	6%	3.2µM*	13µM*
COc1ccc(-c2csc(NC(=O)c3cc(C)oc3C)n2)cc1OC	2%	-7%	?	0%	9%	10%
COc1cc(CNCc2ccccn2)ccc1OCc1ccc(Cl)c(Cl)c1	0%	0%	-32%	-1%	?	4%
CCOC(=O)C1=C(C)N(CCCC(=O)O)C(=O)NC1c1ccc(Cl)cc1 (stereo unspecified)	0%	-1%	2%	1%	12%	8%
CCCNc1c(NS(=O)(=O)c2cccc(C#N)c2)c(=O)oc2ccccc12	3%	-2%	26%	-13%	-2%	-7%
